Screens as filed in PubChem BioAssay.
GC-A act: GC-A (human) enzyme activation; 370,000 compounds, 0.14% hits; P16066; activation, % at 10 µM; HEK293 GC-A cells, cGMP TR-FRET, EC30 ANP; 0% at EC30 ANP, 100% saturating ANP; in the data active = activation above about 40%
aDG glyco act: increases alpha dystroglycan glycosylation; Pro5-aDG cells, alpha-DG glycosylation AlphaScreen (IIH6); 0% Pro5, 100% B10-LARGE cell signal; activation, % at 10 µM; 360,000 compounds, 0.22% hits; AID 624168;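 active = activation of at least 8% versus controls, or a plate z-score of at least 8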;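 also: Pro5 are CHO cells carrying HIG-tagged alpha-DG that lacks glycosylation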
FAS-TE inh: FAS thioesterase (human) inhibition. AID 602261. inhibition, % at 15 µM. P49327. 360,000 compounds, 0.67% hits. recombinant FAS-TE, OMFH fluorogenic substrate, fluorescence endpoint;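 active = compounds whose normalised, plate-corrected inhibition of enzyme fluorescence in the single-dose primary screen is 50% or more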;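 also: 0% = DMSO with enzyme and 100% = substrate without enzyme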
Target sequence (P49327 whole entry, looked up): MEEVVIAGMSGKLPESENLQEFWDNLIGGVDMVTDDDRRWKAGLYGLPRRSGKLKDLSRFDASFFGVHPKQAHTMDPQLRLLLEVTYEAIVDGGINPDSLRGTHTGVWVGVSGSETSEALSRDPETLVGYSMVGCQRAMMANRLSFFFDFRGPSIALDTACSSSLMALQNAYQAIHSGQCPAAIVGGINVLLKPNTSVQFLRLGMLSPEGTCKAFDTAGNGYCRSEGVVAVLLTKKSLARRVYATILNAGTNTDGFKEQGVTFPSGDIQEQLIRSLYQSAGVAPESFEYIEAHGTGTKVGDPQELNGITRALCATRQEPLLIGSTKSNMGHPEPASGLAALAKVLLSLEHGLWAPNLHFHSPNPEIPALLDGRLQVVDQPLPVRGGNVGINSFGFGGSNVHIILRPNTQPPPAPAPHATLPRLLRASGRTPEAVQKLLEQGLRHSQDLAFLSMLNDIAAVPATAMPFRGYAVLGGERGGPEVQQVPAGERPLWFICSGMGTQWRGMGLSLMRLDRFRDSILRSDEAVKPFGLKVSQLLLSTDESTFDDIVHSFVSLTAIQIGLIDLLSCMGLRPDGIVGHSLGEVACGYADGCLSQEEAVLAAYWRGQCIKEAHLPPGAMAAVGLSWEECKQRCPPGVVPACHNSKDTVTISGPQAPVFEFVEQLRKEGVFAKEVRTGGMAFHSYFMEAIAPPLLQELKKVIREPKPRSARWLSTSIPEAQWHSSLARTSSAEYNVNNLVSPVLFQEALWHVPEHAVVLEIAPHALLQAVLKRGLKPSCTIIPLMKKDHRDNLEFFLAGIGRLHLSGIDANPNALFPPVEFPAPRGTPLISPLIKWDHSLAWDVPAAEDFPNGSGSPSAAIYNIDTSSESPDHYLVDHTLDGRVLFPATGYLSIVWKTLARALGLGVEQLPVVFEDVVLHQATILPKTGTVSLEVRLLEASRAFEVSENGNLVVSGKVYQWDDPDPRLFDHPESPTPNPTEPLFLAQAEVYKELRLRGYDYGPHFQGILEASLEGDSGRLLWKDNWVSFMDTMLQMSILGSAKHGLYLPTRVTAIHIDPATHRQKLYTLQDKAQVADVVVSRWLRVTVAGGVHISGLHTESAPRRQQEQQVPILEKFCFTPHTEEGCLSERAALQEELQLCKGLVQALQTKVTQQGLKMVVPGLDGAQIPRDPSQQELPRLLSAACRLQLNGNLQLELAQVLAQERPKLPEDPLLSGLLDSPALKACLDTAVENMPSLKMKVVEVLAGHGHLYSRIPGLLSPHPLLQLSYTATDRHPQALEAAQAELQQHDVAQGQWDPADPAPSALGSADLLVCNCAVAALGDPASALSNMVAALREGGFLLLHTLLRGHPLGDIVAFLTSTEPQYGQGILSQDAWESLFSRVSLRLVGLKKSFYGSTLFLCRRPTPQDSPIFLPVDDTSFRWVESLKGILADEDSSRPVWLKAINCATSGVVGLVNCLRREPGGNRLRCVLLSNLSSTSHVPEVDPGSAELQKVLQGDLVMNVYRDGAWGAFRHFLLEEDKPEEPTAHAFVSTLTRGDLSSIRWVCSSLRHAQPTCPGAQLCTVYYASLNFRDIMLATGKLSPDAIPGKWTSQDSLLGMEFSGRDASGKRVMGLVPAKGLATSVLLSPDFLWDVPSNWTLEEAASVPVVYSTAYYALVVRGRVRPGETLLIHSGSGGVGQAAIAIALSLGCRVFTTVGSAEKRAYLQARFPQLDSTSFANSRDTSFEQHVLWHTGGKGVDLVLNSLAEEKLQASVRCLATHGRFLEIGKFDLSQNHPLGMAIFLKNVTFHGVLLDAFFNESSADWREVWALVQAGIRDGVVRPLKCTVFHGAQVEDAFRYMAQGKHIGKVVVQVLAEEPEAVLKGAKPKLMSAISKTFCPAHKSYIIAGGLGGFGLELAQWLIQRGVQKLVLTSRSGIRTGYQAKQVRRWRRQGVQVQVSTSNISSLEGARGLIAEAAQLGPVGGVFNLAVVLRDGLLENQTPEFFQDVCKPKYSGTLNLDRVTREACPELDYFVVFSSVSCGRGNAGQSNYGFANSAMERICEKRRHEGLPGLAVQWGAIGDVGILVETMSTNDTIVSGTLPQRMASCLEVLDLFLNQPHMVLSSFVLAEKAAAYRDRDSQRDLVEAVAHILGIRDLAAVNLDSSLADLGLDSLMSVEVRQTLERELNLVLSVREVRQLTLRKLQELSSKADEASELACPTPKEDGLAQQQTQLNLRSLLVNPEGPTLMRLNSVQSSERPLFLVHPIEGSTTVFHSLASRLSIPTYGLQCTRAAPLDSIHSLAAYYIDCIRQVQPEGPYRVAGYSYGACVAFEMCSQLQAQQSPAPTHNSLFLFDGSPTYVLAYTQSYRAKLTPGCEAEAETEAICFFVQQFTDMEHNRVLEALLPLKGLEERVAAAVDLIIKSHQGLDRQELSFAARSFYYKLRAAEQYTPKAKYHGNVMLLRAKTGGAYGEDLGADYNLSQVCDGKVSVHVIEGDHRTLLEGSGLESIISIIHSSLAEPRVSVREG
GC-B act: GC-B (human) receptor activation. HEK293-GC-B cells, CNP EC30, cGMP TR-FRET; 0% at EC30 CNP, 100% saturating CNP. AID 1920062. activation, % at 10 µM. 370,000 compounds, 0.11% hits. P20594;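 active = activation at 10 µM reaching about 35% in either raw or pattern-adjusted values, limit read from the data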
FAS-TE conf: confirmation of human fatty acid synthase thioesterase inhibitors; shares compounds with FAS-TE inh; recombinant FAS-TE, OMFH fluorogenic substrate, fluorescence; inhibition, % at 15 µM; 2,300 compounds, 45% hits;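 active = compounds inhibiting the enzyme by at least 50% at 15 µM in any one of the replicates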;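 also: 0% = enzyme with DMSO only and 100% = wells lacking enzyme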
Starred values were filed as active, the others as inactive; . = no result shown. This is a sample that favours compounds with a hit; in the whole collection about 1.1% have one here.

SMILES	GC-A act	aDG glyco act	FAS-TE inh	GC-B act	FAS-TE conf
CCN1Cc2nnn(Cc3ccccc3)c2-c2ccccc2S1(=O)=O	1	.	.	4	.
Cc1ccc(Nc2nnc(-c3ccc(N4CCOCC4)c([N+](=O)[O-])c3)c3ccccc23)cc1	6	1	64*	13	13
O=C(Cn1nnc(-c2ccncc2)n1)Nc1ccc(F)cc1F	5	.	.	-7	.
CCOc1ccc(-c2csc(/C(C#N)=C\c3ccc(O)c([N+](=O)[O-])c3)n2)cc1	0	1	72*	1	61*
COC(=O)c1cc(S(=O)(=O)N2CCN(c3ccccc3Cl)CC2)cn1C	2	.	.	0	.
O=C(CN1CCN(c2ccccc2)CC1)Nc1cccc([N+](=O)[O-])c1	1	0	51*	0	50*
COc1ccccc1NC(=O)c1nc(S(=O)(=O)Cc2ccccc2)ncc1Cl	27	0	55*	2	19
Brc1ccc(CSc2nnc(-c3ccccn3)n2Cc2ccco2)cc1	-33	0	26	-21	.
COc1ccc(/C=C2/C(=O)ON=C2C)cc1Br	32	0	-2	15	.
O=C1OCCN1C(=O)[C@H]1[C@H](c2ccc([N+](=O)[O-])cc2)C(c2ccccc2)=NN1c1ccccc1	-4	0	78*	-6	19
CC1S/C(=N\N=C\c2cccc([N+](=O)[O-])c2)N(C(C)(C)C)C1=O (stereo not drawn)	9	0	54*	1	0
CC1CCCC/C1=N\NC(=S)Nc1ccccc1 (stereo not drawn)	-5	0	-2	5	.
COc1ccc(/C=C/C(=O)Nc2cc(S(=O)(=O)N3CCCCC3)ccc2N2CCCCC2)cc1OC	-4	0	90*	-1	8
COc1ccc(-c2csc(NC(=O)COc3ccc(N(C)S(=O)(=O)c4ccc(C)cc4)cc3)n2)cc1	-2	0	53*	-3	15
COC(=O)[C@]12C[C@H](CC(=O)NCC34CC5CC(CC(C5)C3)C4)C(=O)N(CCc3ccc(OC)c(OC)c3)C1=C[C@H](C(C)C)O[C@@H]2C1CC1	-3	.	.	1	.
CC(C)Cn1c(N)c(C(=O)COC(=O)c2cc(-c3ccccc3)nc3ccccc23)c(=O)n(C)c1=O	-4	0	51*	-4	14
Cc1ccc(S(=O)(=O)c2nnn3c2nc(N2CCN(c4ccccn4)CC2)c2ccccc23)cc1C	1	0	53*	4	0
COc1ccc(/C=C(\NC(=O)c2ccc([N+](=O)[O-])cc2)C(=O)NCCCn2ccnc2)cc1	3	0	74*	5	81*
Cc1onc(-c2c(F)cccc2Cl)c1-c1nnc(-c2cccc3ccccc23)o1	-6	0	3	-12	.
O=C(/C=C/c1cccc([N+](=O)[O-])c1)N1CCN(S(=O)(=O)c2cccs2)CC1	-12	0	77*	-6	83*
C#CCNC(=O)C[C@H]1C[C@@]2(C(=O)OC)C(=C[C@H](COCc3ccccc3)O[C@@H]2C)N(Cc2ccco2)C1=O	1	.	.	3	.
O=C(Nc1ncc(S(=O)(=O)c2ccc([N+](=O)[O-])cc2)s1)c1cccc2ccccc12	1	0	56*	4	7
COc1cc(N(C)C)c([N+](=O)[O-])cc1C(=O)NC(C)CNc1ccc([N+](=O)[O-])cc1Cl (stereo not drawn)	5	0	70*	-2	59*
Cc1cc(NS(=O)(=O)c2ccc(NC(=O)c3ccc([N+](=O)[O-])s3)cc2)nc(C)n1	0	0	-6	1	.
Cc1c(C(=O)OCC(=O)Nc2ccccc2OC(F)F)cccc1[N+](=O)[O-]	3	0	15	-1	.
SMILES	GC-A act	aDG glyco act	FAS-TE inh	GC-B act	FAS-TE conf
CC(C)(C)NC(=O)CSc1nc2ccc(NC(=O)CSc3nnnn3Cc3ccccc3)cc2s1	-1	5.7*	9	1	.
O=C1c2ccccc2C(=O)N1CCCCN(C(=O)c1cc([N+](=O)[O-])cc([N+](=O)[O-])c1)c1ccc(Cl)cc1	-2	0	54*	-3	26
COc1ccccc1[C@@H]1C(c2ccccc2)=NN(c2ccccc2)[C@H]1C(=O)N1CCOC1=O	-6	0	55*	-5	21
CCN(CC)C(=O)CSc1nnc(-c2cccs2)o1	2	.	.	0	.
CCc1cccc(Nc2cc(C)n(-c3cccc(CC)c3)c(=O)c2)c1	3	.	.	2	.
COC(=O)c1ccc(NC(=O)c2ccc3nccnc3c2)cc1	2	0	-3	2	.
Cc1cccc(N2CCN(C(=O)CNC(=O)Cc3ccccc3)CC2)c1C	0	0	2	8	.
CC12CN(C(=O)c3ccc([N+](=O)[O-])cc3)CC(C)(CN(C(=O)c3ccc([N+](=O)[O-])cc3)C1)C2=O	5	.	.	2	.
CCN(Cc1ccccc1)c1ccc(/C=N/NC(=O)c2cccc(S(=O)(=O)N3CCOCC3)c2)cc1	6	1	82*	2	8
Cc1cc(C)c(C#N)c(SCC(O)CS(=O)(=O)Cc2ccccc2)n1 (stereo not drawn)	-1	0	31	-3	.
CN1OC[C@@H]2CN(C(=O)C3CCCCC3)[C@H](c3ccc(N4CCCCC4)cc3)C[C@@H]21	0	.	.	5	.
Cc1cc2ncn(/N=C/c3cccnc3)c2cc1C	-8	0	3	-10	.
COc1ccc(C2=NN(C(=O)c3ccc(Cl)c([N+](=O)[O-])c3)C(c3ccccc3)C2)cc1 (stereo not drawn)	37	0	56*	10	-1
COC(=O)[C@]12C[C@H](CC(=O)N3CCC(c4ccccc4)CC3)C(=O)N(Cc3ccco3)C1=C[C@H](C(C)C)O[C@@H]2C1CC1	0	.	.	-3	.
COC(=O)c1cc2c(c3c4cc(F)ccc4n(C(=O)c4ccccc4)c13)C(=O)N(C1CCCCC1)C2	-2	.	.	2	.
CC[C@@H]1C(c2ccccc2)=NN(c2ccccc2)[C@H]1C(=O)N1CCOC1=O	-2	0	4	1	.
CCOC1=C2CN(S(=O)(=O)c3ccc(C)cc3)[C@H](c3ccccc3)C[C@@H]2N(S(=O)(=O)c2ccccc2)[C@H](c2ccccc2)C1	1	0	29	0	.
COc1ccc(N(C)C(=O)c2sc(Cl)nc2C)cc1	-5	0	-5	4	.
N#Cc1ccc(Sc2nc3ccccc3[nH]2)cc1C#N	6	2	74*	3	85*
CN1C(=O)C[C@@](C#N)(C(=O)N2CCOCC2)[C@H]1c1ccccc1	3	.	.	7	.
Cc1cc2c(c(=O)n1Cc1cccnc1)C(Cc1ccccc1)C(C#N)=C(N)O2 (stereo not drawn)	-4	0	53*	-3	32
COc1ccc(C(=O)/C(C#N)=N/Nc2ccc([N+](=O)[O-])cc2)cc1	1	0	59*	2	19
Cc1cc(OC[C@@H](O)CN2CCC(C(O)(c3ccccc3)c3ccccc3)CC2)ccc1Br	-18	.	.	-11	.
